Values without a mark were called inactive. For part of these data: Potency and affinity values are given separately. Activity calls are given as the source filed them. Unless noted, the rule behind the calls is not given here.

One may read the inhibition as the relative decrease from the control value, in per cent.

Assay [1] is described as follows: antimalarial activity against Dd2 strain (AID 2302;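 active = growth inhibition above 50% at the single 2 µM test dose, taken to imply half-maximal potency below 2 µM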;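 note: 0% = DMSO untreated growth and 100% = chloroquine plus artemisinin killed control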). The settings on record: P. falciparum Dd2 in RBCs, LDH growth readout, 72 h; at 2 µM; active compounds read high.
A short description of assay [2]: HepG2 cytotoxicity, primary screen, cytotoxicity control for P. falciparum antimalarial project, cell-based, ATP luminescence (AID 2303;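 active = inhibition above 50%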;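 note: 0% = DMSO wells and 100% = digitonin-killed cells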). The settings on record: HepG2 viability, 24-48 h, at 10 µM, active compounds read high.
Assay [3] concerns the target L-lactate dehydrogenase (Plasmodium falciparum (isolate CDC / Honduras)) (UniProt Q27743). Briefly: PfLDH activity inhibition – cell lysate, 3D7 strain, counter-screen for P. falciparum growth inhibition project (AID 2304).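 Note: 0% = vehicle and 100% = reference inhibitor.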 The settings on record: P. falciparum 3D7 crude extract, LDH APAD/NBT absorbance; at 2 µM; active compounds read high. Background: Counterscreens check selectivity or assay interference.

Assay [4] in a line: inhibition of 3D7 malaria parasite growth – strain 3D7 (AID 2306).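 Note: 0% = DMSO wells and 100% = chloroquine plus artemisinin control wells.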 As to conditions: P. falciparum 3D7 erythrocytic growth, LDH absorbance, 72 h; at 2 µM; active compounds read high.
In assay [5] the target is Calcium-dependent protein kinase 1 (Plasmodium falciparum (isolate 3D7)) (UniProt P62344). As to the kind of experiment: PfCDPK1 kinase inhibitors, biochemical, TCAMS library (AID 1159585; cut-off not given, nearly all actives have IC50 up to about 0.98 µM;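 note: inhibitors leave more ATP so luminescence rises with inhibition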). The settings on record: recombinant PfCDPK1, Kinase-Glo ATP depletion luminescence. On the technique in general: In Kinase-Glo more light means more ATP remaining.
Sequence of Calcium-dependent protein kinase 1 (Plasmodium falciparum (isolate 3D7)) (P62344 whole entry, looked up): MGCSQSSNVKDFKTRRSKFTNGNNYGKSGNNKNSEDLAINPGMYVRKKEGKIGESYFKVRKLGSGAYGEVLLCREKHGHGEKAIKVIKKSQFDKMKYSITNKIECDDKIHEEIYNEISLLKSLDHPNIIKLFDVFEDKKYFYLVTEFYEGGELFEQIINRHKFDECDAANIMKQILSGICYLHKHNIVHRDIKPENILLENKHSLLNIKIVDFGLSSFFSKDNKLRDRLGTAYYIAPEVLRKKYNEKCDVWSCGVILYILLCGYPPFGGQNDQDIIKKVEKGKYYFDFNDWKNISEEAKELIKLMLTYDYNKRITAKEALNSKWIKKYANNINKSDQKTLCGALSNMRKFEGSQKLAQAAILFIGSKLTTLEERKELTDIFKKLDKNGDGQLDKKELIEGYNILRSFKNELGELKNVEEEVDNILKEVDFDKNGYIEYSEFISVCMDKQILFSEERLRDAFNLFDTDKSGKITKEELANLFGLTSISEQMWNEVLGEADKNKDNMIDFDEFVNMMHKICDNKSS
For assay [6], the target named is Plasmodium falciparum protein kinase 6 (PK6, PF3D7_1337100) (UniProt Q8IDW1). Briefly: PfPK6 kinase inhibitors, biochemical, TCAMS library (AID 1159586). As to conditions: recombinant PfPK6, Kinase-Glo ATP depletion luminescence.
Sequence of Plasmodium falciparum protein kinase 6 (PK6, PF3D7_1337100) (Q8IDW1 1-305): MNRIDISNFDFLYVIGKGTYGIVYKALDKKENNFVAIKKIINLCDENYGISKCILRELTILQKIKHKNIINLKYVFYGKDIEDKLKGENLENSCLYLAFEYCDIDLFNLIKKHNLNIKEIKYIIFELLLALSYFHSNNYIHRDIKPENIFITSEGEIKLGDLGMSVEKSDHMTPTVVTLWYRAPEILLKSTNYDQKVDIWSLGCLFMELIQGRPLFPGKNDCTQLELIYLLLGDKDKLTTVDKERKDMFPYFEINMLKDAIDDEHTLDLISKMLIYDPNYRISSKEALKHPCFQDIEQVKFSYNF
Assay [7] deals with Protein kinase 7 (PK7), Plasmodium falciparum 3D7 (PF3D7_0213400) (UniProt Q7YTF7). Briefly: inhibition of Plasmodium PK7 catalytic activity – biochemical, TCAMS antimalarial set, Kinase-Glo luminescence (AID 1159587). The settings on record: recombinant PfPK7, Kinase-Glo ATP depletion luminescence.
Sequence of Protein kinase 7 (PK7), Plasmodium falciparum 3D7 (PF3D7_0213400) (Q7YTF7 1-343): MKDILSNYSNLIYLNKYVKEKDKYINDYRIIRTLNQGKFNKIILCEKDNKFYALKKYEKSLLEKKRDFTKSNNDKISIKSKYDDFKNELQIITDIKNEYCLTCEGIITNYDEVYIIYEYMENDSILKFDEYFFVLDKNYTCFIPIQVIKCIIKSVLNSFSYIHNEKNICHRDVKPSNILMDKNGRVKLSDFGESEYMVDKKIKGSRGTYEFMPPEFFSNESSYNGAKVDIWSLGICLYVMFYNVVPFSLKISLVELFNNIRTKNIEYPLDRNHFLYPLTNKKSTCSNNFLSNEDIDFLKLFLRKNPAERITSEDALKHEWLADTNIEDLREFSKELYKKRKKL
The target of assay [8] is Calcium-dependent protein kinase 4 (Plasmodium falciparum (isolate 3D7)) (UniProt Q8IBS5). As to the kind of experiment: PfCDPK4 kinase inhibitors, biochemical, TCAMS library (AID 1159588; cut-off not given, nearly all actives have IC50 up to about 0.91 µM). As to conditions: recombinant PfCDPK4, Kinase-Glo ATP depletion luminescence.
Sequence of Calcium-dependent protein kinase 4 (Plasmodium falciparum (isolate 3D7)) (Q8IBS5 whole entry, looked up): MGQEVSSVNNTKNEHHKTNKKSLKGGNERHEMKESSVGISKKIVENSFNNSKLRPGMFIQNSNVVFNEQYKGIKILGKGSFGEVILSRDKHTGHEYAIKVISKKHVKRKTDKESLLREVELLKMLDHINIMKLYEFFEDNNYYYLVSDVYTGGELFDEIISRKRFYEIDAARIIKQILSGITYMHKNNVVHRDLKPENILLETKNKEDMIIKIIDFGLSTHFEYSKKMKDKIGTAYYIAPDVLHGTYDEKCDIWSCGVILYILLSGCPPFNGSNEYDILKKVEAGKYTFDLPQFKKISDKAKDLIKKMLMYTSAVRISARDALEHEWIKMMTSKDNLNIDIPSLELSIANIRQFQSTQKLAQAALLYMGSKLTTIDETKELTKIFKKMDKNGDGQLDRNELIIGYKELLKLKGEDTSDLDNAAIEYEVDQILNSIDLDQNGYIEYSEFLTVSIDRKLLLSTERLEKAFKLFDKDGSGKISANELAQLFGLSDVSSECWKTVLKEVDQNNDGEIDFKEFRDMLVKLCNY

Sequence of L-lactate dehydrogenase (Plasmodium falciparum (isolate CDC / Honduras)) (Q27743 whole entry, looked up): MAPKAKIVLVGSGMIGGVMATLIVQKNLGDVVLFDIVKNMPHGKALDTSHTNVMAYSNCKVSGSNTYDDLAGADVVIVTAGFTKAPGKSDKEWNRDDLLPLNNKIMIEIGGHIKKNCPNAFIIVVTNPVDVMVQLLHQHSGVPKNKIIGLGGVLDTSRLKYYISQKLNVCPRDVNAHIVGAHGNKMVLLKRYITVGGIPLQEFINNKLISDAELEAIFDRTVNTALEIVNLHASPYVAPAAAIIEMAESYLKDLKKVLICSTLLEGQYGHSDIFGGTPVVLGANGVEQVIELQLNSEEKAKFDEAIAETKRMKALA

Regarding `CC(C)(C)CC(C)(C)c1ccc(O)c(C(=O)Nc2cccc([N+](=O)[O-])c2)c1`, the growth inhibition in assay [1] was 97% (active); in assay [4] it was 95% (active). Moreover, the inhibition in assay [2] was 49%; in assay [3], -8%. The outcome in assay [5], in assay [6], in assay [7] and in assay [8] was inactive.
With `COc1ccc2ncc(C#N)c(CCN3C[C@H](CNCc4ccccc4)[C@H](O)C3)c2n1`, the growth inhibition is 24% in assay [1] and 91% (active) in assay [4]. Moreover, the inhibition in assay [2] is 3%; in assay [3], 4%. Besides, the outcome in assay [5], in assay [6], in assay [7] and in assay [8] was inactive.
Take `O=C1OC(c2ccccc2)(c2ccccn2)CN1C1CCN(Cc2cccn2-c2ccc(Cl)cc2)CC1` (stereo not drawn): the growth inhibition in assay [1] is 98% (active); in assay [4], 99% (active). Besides, the results for the inhibition in assay [2] and in assay [3] were 21% and -5%, respectively. Moreover, the result in assay [5], in assay [6], in assay [7] and in assay [8] was inactive.
With `O=C(NCCCNc1ccc2ccccc2n1)c1cc2c(Cl)cc(Cl)cc2[nH]1`, the growth inhibition in assay [1] and in assay [4] was 100% (active) throughout. Moreover, the inhibition in assay [2] was 40%; in assay [3], 4%. Moreover, the outcome in assay [5], in assay [6], in assay [7] and in assay [8] was inactive.
With `CCOc1cc(C(=O)Nc2ccc(-c3nc4ccccc4[nH]3)cc2)cc(OCC)c1OCC`, the growth inhibition was 94% (active) in assay [1] and 100% (active) in assay [4]. Also, the inhibition is 42% in assay [2] and -2% in assay [3]. Moreover, the result in assay [5], in assay [6], in assay [7] and in assay [8] was inactive.
Consider `CC(=O)Nc1ncc(C(=O)Nc2cccc(-c3ccc(-c4nc5ccc(C(F)(F)F)cc5[nH]4)s3)c2)s1`, for which the growth inhibition in assay [1] was 99% (active); in assay [4], 101% (active). The values for the inhibition in assay [2] and in assay [3] were 90% (active) and 5%, respectively. For the same compound, the outcome in assay [5], in assay [6], in assay [7] and in assay [8] was inactive.
Turning to `O=C(Nc1ccc2c(c1)CCNCC2)c1ccc(-c2ccc(Cl)cc2)cc1`, the growth inhibition in assay [1] is 38%; in assay [4] it was 96% (active). Also, the inhibition in assay [2] was 71% (active); in assay [3], 0%. The result in assay [5], in assay [6], in assay [7] and in assay [8] was inactive.
Consider `COc1ccccc1-c1ccc2nnc(SCC(=O)Nc3ccc4c(c3)OCCO4)n2n1`, for which the growth inhibition in assay [1] is 5%; in assay [4] it was 99% (active). The inhibition in assay [2] is 9%; in assay [3], -7%. In addition, the outcome in assay [5], in assay [6], in assay [7] and in assay [8] was inactive.
As to `Clc1ccc(OCCC2CCN(CCCCCCN3CCCCC3)CC2)cc1Cl`, the growth inhibition was 36% in assay [1] and 97% (active) in assay [4]. Further, the inhibition in assay [2] was 86% (active); in assay [3], 9%. The outcome in assay [5], in assay [6], in assay [7] and in assay [8] was inactive.
For `N#Cc1ccc(CNCCCCCCNCc2ccc(C#N)c3ccccc23)c2ccccc12`, the values for the growth inhibition in assay [1] and in assay [4] were 96% (active) and 102% (active), respectively. For the same compound, the inhibition in assay [2] was 51% (active); in assay [3], -3%. Besides, the outcome in assay [5], in assay [6], in assay [7] and in assay [8] was inactive.
Regarding `CN(C)CCOc1ccc(/C(=C(/CCCn2ccnc2)c2ccccc2)c2ccc(O)cc2)cc1`, the growth inhibition is 99% (active) in assay [1] and 101% (active) in assay [4]. The figures for the inhibition in assay [2] and in assay [3] were 13% and 3%, respectively. In addition, the result in assay [5], in assay [6], in assay [7] and in assay [8] was inactive.
For the compound `COc1ccc2nccc([C@@H](O)CN3CCC(NCc4cc5c(cc4F)SCC(=O)N5)CC3)c2n1`, the growth inhibition in assay [1] was 27%; in assay [4], 96% (active). Besides, the results for the inhibition in assay [2] and in assay [3] were 14% and 3%, respectively. Moreover, the outcome in assay [5], in assay [6], in assay [7] and in assay [8] was inactive.
On to `COc1ccc2nccc([C@@H](O)CN3CCC(NCc4ccc(OC)c(NC(C)=O)c4)CC3)c2c1`, for which the results for the growth inhibition in assay [1] and in assay [4] were 0% and 90% (active), respectively. In addition, the values for the inhibition in assay [2] and in assay [3] were -5% and -4%, respectively. Besides, the result in assay [5], in assay [6], in assay [7] and in assay [8] was inactive.
On to `COc1cc(C)nc2ccc(NC(=O)c3cc([N+](=O)[O-])cc([N+](=O)[O-])c3)cc12`, for which the growth inhibition in assay [1] is 94% (active); in assay [4] it was 102% (active). Further, the inhibition in assay [2] is -2%; in assay [3] it was 2%. Also, the result in assay [5], in assay [6], in assay [7] and in assay [8] was inactive.
In the case of `COc1ccc(Nc2nc(C)cc(NC3CCCC3)n2)cc1`, the values for the growth inhibition in assay [1] and in assay [4] were 59% (active) and 98% (active), respectively. The inhibition in assay [2] is 34%; in assay [3], 0%. Moreover, the outcome in assay [5], in assay [6], in assay [7] and in assay [8] was inactive.
Turning to `COc1cccc(Nc2nc(Nc3cccc(C#N)c3)cc(C(F)(F)F)n2)c1`, the growth inhibition was 45% in assay [1] and 99% (active) in assay [4]. Further, the inhibition is 15% in assay [2] and 3% in assay [3]. The result in assay [5], in assay [6], in assay [7] and in assay [8] was inactive.
On to `O=C(NCCN1CCOCC1)c1ccc(CNC(=O)c2ccc(O)c(-c3ccc(Cl)c(Cl)c3)c2)cc1`, for which the growth inhibition is 55% (active) in assay [1] and 87% (active) in assay [4]. The inhibition was 3% in assay [2] and -1% in assay [3]. Also, the outcome in assay [5], in assay [6], in assay [7] and in assay [8] was inactive.
On to `C[C@@H](Oc1cc(-n2cnc3ccc(NC(=O)NC(C)(C)C)cc32)sc1C(N)=O)c1ccccc1Cl`, for which the figures for the growth inhibition in assay [1] and in assay [4] were 97% (active) and 95% (active), respectively. For the same compound, the values for the inhibition in assay [2] and in assay [3] were 28% and 1%, respectively. The result in assay [5], in assay [6], in assay [7] and in assay [8] was inactive.
For the compound `CC(C)[C@H](NC(=O)c1ccc(O)c(-c2ccc(Cl)c(Cl)c2)c1)C(=O)NCCN(C)C`, the growth inhibition in assay [1] is 1%; in assay [4] it was 92% (active). Further, the values for the inhibition in assay [2] and in assay [3] were -4% and -3%, respectively. In addition, the outcome in assay [5], in assay [6], in assay [7] and in assay [8] was inactive.
For `O=C(/C=C/c1ccc(Cl)c(Cl)c1)NCCCCCN1CCC(NC(=O)Nc2cccc(F)c2)CC1`, the growth inhibition was 6% in assay [1] and 100% (active) in assay [4]. Further, the inhibition in assay [2] was 30%; in assay [3], 2%. Also, the outcome in assay [5], in assay [6], in assay [7] and in assay [8] was inactive.
As for `NC1=NC(c2ccccc2)N(OCc2ccccc2)C(N)=N1` (stereo not drawn), the growth inhibition in assay [1] was 21%; in assay [4], 96% (active). The inhibition was 5% in assay [2] and -6% in assay [3]. The outcome in assay [5], in assay [6], in assay [7] and in assay [8] was inactive.

Values taken from PubChem BioAssay.
